# According to paper PMC12864922, “TDP-43 directly inhibits mRNA accumulation in neurites through modulation of mRNA stability”:
# In all, about 9,900 sequences were measured (“r (bound/input frequency ratio)”: median about 0.7, highest 2% from about 6.5 on). Many of the other results were omitted from the sample, so the highest values are more common in it than they were.
# B1: ENSMUSG00000061578.522|Ksr2 (ssRNA)
# RNA: GGGAGUUCUACAGUCCGACGAUCGCUUCGAUAUCCGCAUGCUAGGAGCUCUUGCCUAACACACACCAAGCCCCAAGUUCCAUCCCCAGUCCCACACAAACCAGAUAUGAUGGUGUGUGCCUAUGUCCCCCACACACGAGAGAGCUGGAGGCAGGAGGAUCAGAAGUUCAGGGCCAUCCUUAAUCAUACAGUGAGCUUGAGAGCAACCUGGGCUACAUGUGACCCUAAUAACUUUUGUAAAUUCAGCACACUUGGCACCUCACACUCCAUGUCCAUAUACUGCAUGUGCCACACACACACACACCUCUUGCGGUCGCACUAGUGUGGAAUUCUCGGGUGUCAAGG
# B2: ENSMUSG00000028439.215|Fam219a (ssRNA)
# RNA: GGGAGUUCUACAGUCCGACGAUCGCUUCGAUAUCCGCAUGCUAACCUGGGUUCUGGUCCCAGCCUCGGCAUUCUCCCUGAGCUCCUAAGCAAUUCCCAGGCUUCUCUAGGGCUUCAGUUCUCACAACUGGAAAAUAAAGAGUAGCUGACAUCACCGACAGAGUCUUUUCAUACCAGAAGGAAUUUCUUCACAGGAGUUUCUGCAAAAGACUAUGACAUCUGUGUGUCUGUGGUCUCACGAGGUACCUGGAGGUGUAUGUGCACGGACAUGGGAAGUACGUGAAGAUUUAUUUCGGGAAAAGUGCUCUUGCGGUCGCACUAGUGUGGAAUUCUCGGGUGUCAAGG
# B3: ENSMUSG00000022095.99|Fam160b2 (ssRNA)
# RNA: GGGAGUUCUACAGUCCGACGAUCGCUUCGAUAUCCGCAUGCUAGCCCCCUCUUCCUGCUCUACCCUCCUGGAGGCUGUUGCAAAAUUCCCAACUGCCUCCUGGCAGAGGCCCAAAGUAUGCUCUGCGCCCAGGCGGGGGCAGCUGCUAACAAGAGCCCUGGCGCAGCUGCAGCCAGGGCAGGCGAGAGCCUUGGAGCUGGGUGCCAGGCUCCAGCUCCAGCUCCAGCUGGUUCCUCUCUGGCGCCUUCUGAACCCGUCUCAGCAAGUCCGAAACACCUGGGCAGAGAGGUCAUUGACCAGGGACUCUUGCGGUCGCACUAGUGUGGAAUUCUCGGGUGUCAAGG
# B4: ENSMUSG00000031028.626|Tub (ssRNA)
# RNA: GGGAGUUCUACAGUCCGACGAUCGCUUCGAUAUCCGCAUGCUAUUAGGGUAAAUGAAAGUUAGUCCUGGCUCUCAUCACCACCUUUCCUAGCUCAUCACUGUGCCUUCUUUCUUCCCUAAGAAAGACAAUGCACCCCUCUCUUCUGUUCUCCUGCCCCUUCGCCCCCACUGAGGUCCAGGUAGAGCAGAUGAGGCUGAAAUGUAGAGUGUUCUAUAGAGCAUCUCAGUAGCAUAGAAGGAGAAGCCCAGCUCCAACCUCCUGGACCCCAUACUGGUGACCAGCUUGGUGAGGACAGGCAAAAUCUCUUGCGGUCGCACUAGUGUGGAAUUCUCGGGUGUCAAGG
# B5: ENSMUSG00000004113.212|Cacna1b (ssRNA)
# RNA: GGGAGUUCUACAGUCCGACGAUCGCUUCGAUAUCCGCAUGCUAGCUCAGAGCAGCACGGGGGCUUGUGUCUUAGGGACAUUGACAGUGUCCAUCAGCAUGUCAGAGAAGCAGCUGUAGUGCCCGUGUUUCUCCCUGAGUCAUGGGUUCUGAAGAAGCCAGAGCGGCACAAUGCGUGCUUGCAUGAGGCACUUUCAGCCUUUUUAAAUCUGACUCUCAGGGAUGGGAUGCCUGCCAAGUAGGGUGUAAUCUCUGUUGUGUUUUUAAAACAACAACAACAAAAUAAAACAAAAAAAAAAAACCUACUCUUGCGGUCGCACUAGUGUGGAAUUCUCGGGUGUCAAGG
# B6: ENSMUSG00000061578.1091|Ksr2|55:59 (ssRNA)
# RNA: GGGAGUUCUACAGUCCGACGAUCGCUUCGAUAUCCGCAUGCUACAACCAUGAAAAUAGAGGUUUGUAAUGUACAGAAGGCUGGGGGAGCUUUCAGGGCACACGCCAGUUAUGUACAGAUGUGAAGCUGAGGUCUGAAGGAAAUGGAGGAAGUAGGAAGAUCAGACUGGUUGAAUUAGAAGUCUGUCACUCUAGGUGCUAAGUGACCUUGGACCCAGUCAGUUCUUGGAUUUCUGUUGUAGCCCAGGCUAGCCUCGAACCCUUGAUCCUCCUGUUCCUGGUAGAGAAACAGCCACUAAAUGGUGCUCUUGCGGUCGCACUAGUGUGGAAUUCUCGGGUGUCAAGG
# B7: ENSMUSG00000004113.162|Cacna1b (ssRNA)
# RNA: GGGAGUUCUACAGUCCGACGAUCGCUUCGAUAUCCGCAUGCUAGGUUUUCAGUCACAACACUUUCACUGUUUGUCAUUUCUAUGUAGUUGAUCUAGAAAAAGCAGAAAUCAAAACAGGAAAGGAAAUGUUUGUGUAACUUUAAAAAAAAAGUCAACAUGUAGGAAGGUCUCCAUUUUGCAUUGUUUCUGUGUCUUGUAUGCAAUGUUCCUGUAUGUUUCUACCCUGCCUGGGAUGUCCCCAAUGACCCUGGCUCCUCUGCUCAACCAAGUGCCUGAUCUCUGGCUCUGAGCAUCGUGGAUGAGCUCUUGCGGUCGCACUAGUGUGGAAUUCUCGGGUGUCAAGG
# B8: ENSMUSG00000029636.179|Wasf3 (ssRNA)
# RNA: GGGAGUUCUACAGUCCGACGAUCGCUUCGAUAUCCGCAUGCUACCCCUCCUGAAGCACAGCUCUCUUCUCUCCUGUUGUCGGCACAUUUUCAAUUUUAAAAAGUACCUCACAAGAUAAACUUGAUUCAGCCAGUUGCCCGGGCAGAGACCUGACUUCCCCUCUCCUGCCCUGAUCCUUUUUACCAAAUGGCGAUUCCAUAGUCCUGGCUGAGGCAGGGGCUCAAAGUCCAGUGUCUGCUUUGCAAUUCUGGAAGGACAGCUGCUUAUUUAAAUAAGUCUGUGAUAUCCGCAGGCUUGGGUUACCUCUUGCGGUCGCACUAGUGUGGAAUUCUCGGGUGUCAAGG
# B9: ENSMUSG00000061578.745|Ksr2 (ssRNA)
# RNA: GGGAGUUCUACAGUCCGACGAUCGCUUCGAUAUCCGCAUGCUACAUCUCUGGCUCUUUGUUUCCACUCUGGCCCAAGUUUGAGUCUCCAUAUGGGCCCUUCCUGUCCUCAUGCCCUGCCUGUCUUCAUUCCACCCAUCCACCCUCCUAAGGAUUGGUCUUGUUCCGAGAGUGAUCCUGGUAACGCCAAGCCUCCCUCUGCCCCUGUGUUGGCUUCUGUGACGGACUACCACACACCAAGAGGUUUUUCACAGUGAAGAUGUAUGCUCUCACCAUCCUACAGAUGCAAAGACCAAACACAAAGUCUCUUGCGGUCGCACUAGUGUGGAAUUCUCGGGUGUCAAGG
# Molecular target: TDP-43 (Homo sapiens, UniProt Q13148 1-414)
# Test: RNA Bind-n-Seq with designed 260-mer pool; 25 mM Tris-HCl, 150 mM KCl, 3 mM MgCl2, BSA (printed 500 mg/mL), 20 units/mL SUPERase IN; pH not stated; 500 nM RNA pool, 1 h, 4 C; TDP-43 5, 50, 500 nM; high values mean tight binding
# Conditions: protein: recombinant; tags: SBP (GST cleaved off with PreScission; pGEX-GST-SBP)
# In short: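 For each oligo, R gives binding as its mapped-read-normalized abundance after pulldown divided by its abundance in input. Bead-captured SBP-tagged TDP-43 (5, 50 or 500 nM) was incubated with 500 nM of an in vitro-transcribed 260-nt 3′ UTR oligo pool for 1 h at 4 °C in 25 mM Tris-HCl, 150 mM KCl, 3 mM MgCl2, BSA and SUPERase IN on streptavidin beads. Washed, biotin-eluted RNA was reverse transcribed, PCR-amplified and sequenced.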
# TDP-43, sequence (Q13148 whole entry): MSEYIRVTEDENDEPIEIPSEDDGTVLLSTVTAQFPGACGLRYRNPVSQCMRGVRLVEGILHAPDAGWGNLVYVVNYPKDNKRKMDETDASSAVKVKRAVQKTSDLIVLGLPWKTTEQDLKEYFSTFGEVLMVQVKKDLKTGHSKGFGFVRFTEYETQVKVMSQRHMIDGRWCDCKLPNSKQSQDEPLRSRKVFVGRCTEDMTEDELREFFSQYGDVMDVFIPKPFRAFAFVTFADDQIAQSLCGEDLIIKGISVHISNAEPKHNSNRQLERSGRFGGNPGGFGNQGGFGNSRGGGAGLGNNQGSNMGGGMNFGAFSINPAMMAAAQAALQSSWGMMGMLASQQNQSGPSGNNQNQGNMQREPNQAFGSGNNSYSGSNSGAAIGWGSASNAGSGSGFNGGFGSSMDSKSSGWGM
row,Binder,binding signal
1,B1,2.82 R (bound/input frequency ratio)
2,B2,1.67 R (bound/input frequency ratio)
3,B3,0.917 R (bound/input frequency ratio)
4,B4,0.915 R (bound/input frequency ratio)
5,B5,0.697 R (bound/input frequency ratio)
6,B6,0.848 R (bound/input frequency ratio)
7,B7,1.13 R (bound/input frequency ratio)
8,B8,0.495 R (bound/input frequency ratio)
9,B9,1.1 R (bound/input frequency ratio)
